Results on 50 molecules are retold here after PubChem BioAssay AID1745848 (National Center for Advancing Translational Sciences (NCATS), 2022).

Each structure is given as a SMILES string. Out of some 2,100 compounds screened, about 940 (45%) were called active. Roughly 48% stayed inconclusive and do not appear here. So high a share suggests a set chosen from earlier hits. The list shows a part of the results. A number with no mark means an inactive call. Calls follow the shape of the dose curve; as a rule, active = well fitted inhibition curve with a large enough effect; inconclusive = small, poorly fitted or top-dose-only effect; inactive = no such curve, though single readings can be large or run the other way.
Potency is read from the fitted curve at half-maximal effect.

The assay in a line: Confirmatory qHTS for Inhibitors of ATXN expression. Also: nearly all actives have a fitted effect of over 65% in size.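 As to activity change, negative = inhibition: 0% = DMSO vehicle wells and -100% = medium-only wells without cells.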 As to conditions: ATXN2-luciferase reporter cells, luminescence, 24 h; series mostly up to 11.5 µM; activity change, negative = inhibition: at the top concentration. The method in brief:
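A titration, incubated 24 h with reporter cells expressing ATXN2-luciferase. Luminescence (SteadyGlo) gives ATXN2 expression, multiplexed GF-AFC fluorescence gives viability; normalised to DMSO and medium-only wells.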
A general note: In qHTS, concentration-response curves come from the screen itself.
Regarding `O=C(N/N=C/c1cc(Cl)ccc1O)c1ccccc1Br`, the Potency was 3.98 µM (active).

With `Cc1ccc(/C=C2/SC(=S)N(CCCC(=O)Nc3ccc(O)cc3)C2=O)cc1`, the Potency was 1.41 µM (active).

With `CCOC(=O)c1c(SCCN2CCCCC2)n(-c2ccccc2)c(=S)n(-c2ccccc2)c1=O`, the Potency was 22.4 µM (active).

For `COc1cc(NC(=O)c2cccc3c(-c4cccnc4)coc23)cc(OC)c1OC`, the Potency is 3.55 µM (active).

As to `CCCCC(=O)NC(c1ccccc1)c1ccc2cccnc2c1O` (stereo not given), the Potency is 2.82 µM (active).

On to `CC(C)C(=O)NC(c1cccc([N+](=O)[O-])c1)c1ccc2cccnc2c1O` (stereo not given), for which the Potency was 2.24 µM (active).

On to `CCOC(=O)c1c(CSc2nc(C)cc(C)c2C#N)n(C)c2cc(Br)c(OC(C)=O)cc12`, for which the “activity change, negative = inhibition” value is -10.6% [at 57.5 µM].

With `Fc1ccc2[nH]c3c(N4CCSCC4)ncnc3c2c1`, the Potency is 12.6 µM (active).

As to `O=C(CC1NCCc2ccccc21)Nc1ccc(Cl)cc1` (stereo not given), the “activity change, negative = inhibition” value is 7.55%.

With `CN1CCC(NC(=O)c2cc(-c3cccc(Br)c3)nc3ccccc23)CC1`, the Potency was 25.1 µM (active).

For the molecule `O=C(Nc1ccc(F)cc1)Nc1cc(OCC(F)(F)F)cc(OCC(F)(F)F)c1`, the Potency was 3.55 µM (active).

Turning to `O=[N+]([O-])c1c(Nc2ccccn2)cc(Cl)c2nonc12`, the Potency is 7.94 µM (active).

Take `Cc1cccc(OCC(=O)NCC(=O)N/N=C/c2cc(Br)cc(Br)c2O)c1`: the Potency was 8.91 µM (active).

On to `CCCCC(=O)OCC(=O)C1(O)Cc2c(O)c3c(c(O)c2C(OC2CC(NC(=O)C(F)(F)F)C(O)C(C)O2)C1)C(=O)c1c(OC)cccc1C3=O` (stereo not given), for which the Potency was 2.51 µM (active).

Take `Cn1ncc2c(N3CCN(c4ccc(Cl)c(Cl)c4)CC3)ncnc21`: the Potency was 1.58 µM (active).

Regarding `COc1ccc2nc(C)cc(Nc3ccc(N4CCOCC4)cc3)c2c1`, the Potency is 15.8 µM (active).

In the case of `COc1ccc(O)c(/C=N/NC(=O)CSc2nnc(C)n2-c2ccccc2)c1`, the Potency was 2.82 µM (active).

Take `NS(=O)(=O)c1ccc(N2N=C(c3ccccc3)CC2c2ccc(F)cc2)cc1` (stereo not given): the “activity change, negative = inhibition” value was -25.9%.

With `CC1CCN(Cc2c(C(=O)N/N=C/c3cc(Cl)ccc3O)nnn2-c2nonc2N)CC1`, the Potency was 3.55 µM (active).

As to `CCOc1ccccc1C(=O)Nc1ccc2nc(N3CCN(c4ncccn4)CC3)cc(C)c2c1`, the Potency is 7.94 µM (active).

On to `Cn1c(/C=C/c2cccc([N+](=O)[O-])c2)c([N+](=O)[O-])c(=O)n(C)c1=O`, for which the Potency is 25.1 µM (active).

In the case of `Cc1ccc(/C=C2\SC(=S)N(CCCC(=O)Nc3ccc(O)cc3)C2=O)cc1`, the “activity change, negative = inhibition” value was -17.4%.

Regarding `COc1ccc(Nc2nc(N3CCCC3)c3ccccc3n2)cc1`, the Potency was 15.8 µM (active).

Consider `O=c1[nH]c(CN2CCN(c3ncccn3)CC2)nc2c(Br)cc(Br)cc12`, for which the Potency is 2.82 µM (active).

Consider `Cc1c(C(=O)N2CCN(c3ccc(F)cc3)CC2)sc2ncnc(N3CCN(c4ccccn4)CC3)c12`, for which the Potency is 2.82 µM (active).

Turning to `CN(CC(=O)Nc1cccc(F)c1)CC(=O)Nc1cccc2ccccc12`, the “activity change, negative = inhibition” value is -23.6% [at 57.5 µM].

For `COc1cc(NC(=O)N2CCc3nc(Nc4cc(Cl)cc(Cl)c4)ncc3C2)cc(OC)c1OC`, the Potency was 3.98 µM (active).

With `Cc1nc2ccccc2c(=O)n1/N=C/c1c(O)ccc2oc3c(c12)CCCC3`, the Potency was 15.8 µM (active).

For the molecule `Cc1cc(C)n(-c2nc(Nc3ccccc3C(F)(F)F)nc(-n3nc(C)cc3C)n2)n1`, the Potency is 3.16 µM (active).

With `Cn1nnnc1Sc1ncnc2scc(Br)c12`, the Potency was 28.2 µM (active).

Take `CCCc1nc2c(c(=O)c3ccccc3n2C)c(=O)n1C1CCCCCC1`: the Potency was 14.1 µM (active).

For the molecule `CCSc1nc2ccccc2n1C(=O)/C=C\c1ccc(OC)c(OC)c1`, the Potency is 8.91 µM (active).

For `CS/C(=C\[N+](=O)[O-])Nc1ccc(OC(F)(F)F)cc1`, the Potency is 11.2 µM (active).

`CCCCC1C(=O)CC[C@H]2[C@@H]1CC(=O)[C@@H]2C/C=C\CCCC(=O)O` (stereo not given in full): the “activity change, negative = inhibition” value was -21.7%.

Regarding `C/C(=N\OCC(=O)N/N=C/c1ccccc1O)c1cccs1`, the Potency was 12.6 µM (active).

Consider `O=C(CSc1ccc2ccccc2c1)Nc1nc2ccccc2[nH]1`, for which the Potency is 2.82 µM (active).

For `CCOC(=O)N1CCN(Cc2cc(Cl)c3cccnc3c2O)CC1`, the Potency was 1.58 µM (active).

Consider `Cc1sc2nc(CN3CCCC3)nc(N3CCC(C(N)=O)CC3)c2c1C`, for which the “activity change, negative = inhibition” value was -14.9% [at 57.5 µM].

`CCn1c2ccccc2c2cc(NC(=O)COC(=O)c3ccccc3F)ccc21`: the Potency was 2 µM (active).

As to `O=C(N/N=C/c1ccccc1O)c1cccc(C(F)(F)F)c1`, the Potency was 0.631 µM (active).

For `ClC(Cl)(Cl)c1nc2ccccc2n2nncc12`, the Potency is 2.82 µM (active).

`CCn1cc(C(=O)NCc2ccccc2)c(=O)c2cc(F)c(N3CCN(C(=O)c4ccco4)CC3)cc21`: the Potency is 28.2 µM (active).

For `N#C/C(=C\C=C\c1ccccc1[N+](=O)[O-])C(=O)NC1CCCCC1`, the Potency is 17.8 µM (active).

With `CC(=O)NC(c1cccc([N+](=O)[O-])c1)c1ccc2cccnc2c1O` (stereo not given), the Potency was 0.562 µM (active).

In the case of `CCOC(=O)c1ccc(N=c2sc(C(=O)OC)cc(=O)n2-c2ccc(C(=O)OCC)cc2)cc1`, the Potency was 3.98 µM (active).

Regarding `Cc1ccc2sc(N(CCCN(C)C)C(=O)c3ccc(S(=O)(=O)N4CCCCCC4)cc3)nc2c1C`, the Potency was 28.2 µM (active).

For `COc1cccc(OC)c1C(=O)OCC(=O)NC(=O)NCc1ccccc1`, the “activity change, negative = inhibition” value is 6.51%.

On to `Clc1ccc(COC(Cn2ccnc2)c2ccc(Cl)cc2Cl)c(Cl)c1` (stereo not given), for which the Potency was 2.82 µM (active).

As to `CCN(CC)C(=O)C1=C(C)N(CCC2=CCCCC2)C(=O)C(CC(=O)NC(c2ccccc2)c2ccccc2)C1` (stereo not given), the “activity change, negative = inhibition” value is -19.3%.

With `CC(C)CCNC(=O)COc1cccc2c1OC(C)(C)C2`, the “activity change, negative = inhibition” value is -12% [at 57.5 µM].
